The assay has as its system Parabacteroides merdae. As to the kind of experiment: growth AUC relative to DMSO control (median of replicates) (fraction); higher = more growth (less inhibition), active = hit call of the paper. Particulars: 20 µM; 24 h;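 active = AUC reduced over 20% with Padj below 0.05 in at least 2 of 3 replicates; inactive = otherwise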. The method in brief:
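In round-bottom 96-well plates sealed with pierced gas-permeable seals, gut bacterial monocultures in mGAM were grown anaerobically at 37 °C from OD600 0.05 with 20 µM compound (1% DMSO). OD600 readings were taken hourly for 24 h, and the minimum OD was set to 0. Area under the growth curve was then normalised to the plate median of solvent-only wells, or to row and column medians on the industrial chemical plate. The value given is the median of three biological replicates grown on separate days.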
Consider `O=C(O)C1(O)c2ccccc2-c2ccc(Cl)cc21` (centres undefined), for which the “growth AUC” value was 0.987 (inactive).

Turning to `O=C(O)C(F)(F)C(F)(F)C(F)(F)C(F)(F)C(F)(F)C(F)(F)C(F)(F)F`, the “growth AUC” value was 1 (inactive).

Turning to `COP(=O)(OC)OC=C(Cl)Cl`, the “growth AUC” value was 1.01 (inactive).

For `CCCN(CC)CC1COC2(CCC(C(C)(C)C)CC2)O1` (centres undefined), the “growth AUC” value is 0.965 (inactive).

On to `CCOP(=O)(SC(C)CC)N1CCSC1=O` (centres undefined), for which the “growth AUC” value is 1.01 (inactive).

Regarding `O=NN(CCO)CCO`, the “growth AUC” value is 1.04 (inactive).

With `CSc1nc(N=[N+]=[N-])nc(NC(C)C)n1`, the “growth AUC” value was 1 (inactive).

As to `COP(=O)(OC)Oc1ccc(S(C)=O)c(C)c1` (centres undefined), the “growth AUC” value is 0.978 (inactive).

For `O=C(Nc1ccccc1)N(Cc1ccc(Cl)cc1)C1CCCC1`, the “growth AUC” value was 0.922 (inactive).

With `CC(C)OC(=O)C(C(=O)OC(C)C)=C1SCCS1`, the “growth AUC” value is 1.01 (inactive).

Consider `CCC(C)[C@H]1O[C@]2(C=C[C@@H]1C)C[C@@H]1C[C@@H](C/C=C(\C)[C@@H](O[C@H]3C[C@H](OC)[C@@H](O[C@H]4C[C@H](OC)[C@@H](O)[C@H](C)O4)[C@H](C)O3)[C@@H](C)/C=C/C=C3\CO[C@@H]4[C@H](O)C(C)=C[C@@H](C(=O)O1)[C@]34O)O2.CO[C@H]1C[C@H](O[C@H]2[C@H](C)O[C@@H](O[C@@H]3/C(C)=C/C[C@@H]4C[C@@H](C[C@]5(C=C[C@H](C)[C@@H](C(C)C)O5)O4)OC(=O)[C@@H]4C=C(C)[C@@H](O)[C@H]5OC/C(=C\C=C\[C@@H]3C)[C@]54O)C[C@@H]2OC)O[C@@H](C)[C@@H]1O` (some centres undefined), for which the “growth AUC” value is 1.05 (inactive).

Take `CCCN(CCC)c1c([N+](=O)[O-])cc(C(C)C)cc1[N+](=O)[O-]`: the “growth AUC” value is 0.984 (inactive).

On to `Nc1ccncc1`, for which the “growth AUC” value is 1.02 (inactive).

Take `CCCSP(=O)(OCC)SCCC`: the “growth AUC” value was 1.01 (inactive).

`BrCCBr`: the “growth AUC” value is 0.99 (inactive).

`CCCC(Cn1cncn1)c1ccc(Cl)cc1Cl` (centres undefined): the “growth AUC” value is 0.969 (inactive).

Consider `Nc1nc(N)nc(NC2CC2)n1`, for which the “growth AUC” value is 1 (inactive).

Turning to `C#CC(C)(C)NC(=O)c1cc(Cl)cc(Cl)c1`, the “growth AUC” value is 1.01 (inactive).

On to `Oc1ccc(Cl)cc1`, for which the “growth AUC” value was 0.988 (inactive).

As to `CNC(=O)Oc1cccc2c1OC(C)(C)O2`, the “growth AUC” value was 1.02 (inactive).

For `CCNc1nc(Cl)nc(NC(C)(C)C#N)n1`, the “growth AUC” value was 1.01 (inactive).

In the case of `ClC1=C(Cl)C(Cl)(C2(Cl)C(Cl)=C(Cl)C(Cl)=C2Cl)C(Cl)=C1Cl`, the “growth AUC” value was 0.863 (inactive).

For `COP(=O)(OC)Oc1ccc(S(C)(=O)=O)c(C)c1`, the “growth AUC” value is 0.995 (inactive).

Regarding `CC(C)(C)C(O)C(Oc1ccc(-c2ccccc2)cc1)n1cncn1` (mixture of isomers), the “growth AUC” value is 0.976 (inactive).

With `CC(C)(C)N(NC(=O)c1ccc(Cl)cc1)C(=O)c1ccccc1`, the “growth AUC” value is 0.97 (inactive).

Consider `Cc1ccccc1[N+](=O)[O-]`, for which the “growth AUC” value is 0.995 (inactive).

In the case of `CCN(CC)C(=O)C(C)Oc1cccc2ccccc12` (centres undefined), the “growth AUC” value is 1.02 (inactive).

Regarding `CCN(CC)C(=O)SCc1ccc(Cl)cc1`, the “growth AUC” value is 0.972 (inactive).

As to `CNC(=O)ON=C(CS(C)=O)C(C)(C)C` (centres undefined), the “growth AUC” value is 1.01 (inactive).

`COP1(=S)OCc2ccccc2O1` (centres undefined): the “growth AUC” value was 0.999 (inactive).

For the compound `O=C(O)C(Cl)Cl`, the “growth AUC” value was 1.03 (inactive).

Take `N#CN=C1SCCN1Cc1ccc(Cl)nc1`: the “growth AUC” value is 1.01 (inactive).

As to `CC(C)NC(=O)N1CC(=O)N(c2cc(Cl)cc(Cl)c2)C1=O`, the “growth AUC” value was 1 (inactive).

Regarding `O=[N+]([O-])c1ccccc1`, the “growth AUC” value was 1.03 (inactive).

For the compound `[Cl][Sn]([c]1ccccc1)([c]1ccccc1)[c]1ccccc1`, the “growth AUC” value was 0.0101 (active).

Take `Nc1ncn[nH]1`: the “growth AUC” value is 0.981 (inactive).

For `CC(C)OC(=O)C(O)(c1ccc(Br)cc1)c1ccc(Br)cc1`, the “growth AUC” value was 0.868 (inactive).

Take `CNC1=C(c2cccc(C(F)(F)F)c2)C(=O)C(c2ccccc2)O1` (centres undefined): the “growth AUC” value is 0.969 (inactive).

`O=c1oc2ccccc2c(O)c1C1CC(c2ccc(-c3ccc(Br)cc3)cc2)Cc2ccccc21` (centres undefined): the “growth AUC” value is 0.00968 (active).

The values above are taken from the supplement of paper PMC12669032.
